PfHsp40 yeast = restores yeast growth despite PfHsp40 toxicity; growth rescue, % at 12.5 µM; S. cerevisiae expressing PfHsp40, growth rescue, ATP luminescence; AID 504582; actives 0.68% (n = 340,000); in the data active = growth rescue above about 28%, passing the limit was not always enough; inconclusive = no clear call, values can overlap the other calls;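 also: yeast W303a lacking pdr1 and pdr3 grown in galactose medium; growth measured after three days at 30 °C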
MazF activator = MazEF (E. coli) toxin RNase activation | activation, % at 20 µM | actives 0.32% (n = 350,000) | P0AE70 | FAM/BHQ RNA-DNA oligo cleavage fluorescence, 5 h | AID 504720; in the data active = activation above about 50%
Sa ugtP lethal = compounds lethal to S. aureus RN4220 ugtP deletion mutant | growth inhibition, % (test concentration not listed) | OD600 growth, 16 h | AID 1259309 | actives 0.54% (n = 330,000); in the data active = growth inhibition above about 68%;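 also: plate controls were untreated wells for no effect and antibiotic for full effect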
Mtb hypoxia rep = inhibitors of hypoxia-regulated fluorescent reporter in Mycobacterium tuberculosis. M. tuberculosis hypoxia-regulated fluorescent reporter, fluorescence. actives 0.1% (n = 300,000). fluorescence inhibition, % (concentration not given with the values); in the data active = fluorescence inhibition mostly above about 23%, no sharp cut-off; inactive = mostly below about 17%
Sa RN4220 lethal = S. aureus RN4220 growth inhibition; OD600, 16 h; actives 0.33% (n = 330,000); inhibition, % (no concentration beside the values); in the data active = inhibition above about 85%;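 also: plate controls were untreated cells for no effect and reference antibiotic for full effect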
TcdB inh = TcdB glycohydrolase inhibition; P18177; TcdB glycohydrolase enzymatic assay, plate reader; inhibition, % at 9.99 µM; actives 0.24% (n = 350,000); AID 652162; in the data active = inhibition above about 10%
Starred values were filed as active, the others as inactive; ! = not active in a repeat. An excerpt weighted towards active compounds, which were near 1.3% of everything screened.

Screening N=c1c2c(n(Cc3ccc(Br)cc3)c3c1CCC3)CCCC2 returned PfHsp40 yeast -1, MazF activator 19, Sa ugtP lethal 99*, Mtb hypoxia rep 24, Sa RN4220 lethal 41 and TcdB inh 1.
`O=C(O)CCCN1C(=O)/C(=C/c2cn(-c3ccccc3)nc2-c2cccs2)SC1=S` gave PfHsp40 yeast -1, MazF activator -158, Sa ugtP lethal 83*, Mtb hypoxia rep 0 and Sa RN4220 lethal 50.
For O=C1C2C(C=Cc3ccccc3)N3C(=O)CN(Cc4ccccn4)C(=O)[C@@]3(Cc3ccccc3)C2C(=O)N1c1ccccc1 (some centres not stated) the results were Sa ugtP lethal -3, Mtb hypoxia rep 3 and Sa RN4220 lethal 5.
CCc1c(C)c(C#N)c2[nH]c3ccccc3n2c1=S was read as PfHsp40 yeast 0, MazF activator -2, Sa ugtP lethal 92*, Mtb hypoxia rep 2, Sa RN4220 lethal 93* and TcdB inh 0.
`C[C@H](NC(=O)C[C@H]1C=C[C@@H](NC(=O)C2CCC2)[C@H](CO)O1)c1ccccc1` gave TcdB inh -10.
For CC1(C)Oc2ccc(NC(=O)C3COc4ccccc4O3)cc2O1 (configuration not stated) the results were PfHsp40 yeast 41*, MazF activator 0, Sa ugtP lethal -8, Mtb hypoxia rep 0 and Sa RN4220 lethal -6.
COc1ccccc1S(=O)(=O)N1CC[C@H]2[C@H](CO)Nc3ccc(-c4ccccc4F)cc3[C@H]21 was read as TcdB inh -1.
Screening Cc1ccc(-n2[nH]c(C)c(C=Nc3ccc4[nH]c(=O)[nH]c4c3)c2=O)cc1C returned PfHsp40 yeast -3, MazF activator 63*, Sa ugtP lethal 8 and Sa RN4220 lethal 0.
CC(NCCN(C)C)C1CCC2C3CCc4cc(O)ccc4C3CCC12C (configuration not stated) was read as PfHsp40 yeast 63*, MazF activator 18 and TcdB inh 7.
For CCN(CC)c1ccc(C=NNc2ccc([N+](=O)[O-])cn2)cc1 the results were PfHsp40 yeast -1, MazF activator 76*, Sa ugtP lethal 39, Mtb hypoxia rep 26, Sa RN4220 lethal -3 and TcdB inh 0.
CC(C)C(=O)NNS(=O)(=O)c1ccccc1[N+](=O)[O-] was read as PfHsp40 yeast 55*, MazF activator 0, Sa ugtP lethal 0, Mtb hypoxia rep 5 and Sa RN4220 lethal 5.
Screening CC1CCCC/C1=N\NS(=O)(=O)c1ccc(Br)cc1 (configuration not stated) returned PfHsp40 yeast 0 and MazF activator 78*.
For C[C@H](CO)N1C[C@H](C)[C@H](CN(C)S(=O)(=O)c2ccc(F)cc2)OCCCC[C@H](C)Oc2ccc(NS(=O)(=O)c3cccs3)cc2C1=O the results were TcdB inh 1.
Screening COc1ccc(NC(=O)Nc2ccc3c(c2)[C@H]2C[C@@H](CC(=O)N4CCN(C)CC4)O[C@H](CO)[C@H]2O3)cc1 returned TcdB inh 1.
`c1ccc(C[n+]2csc3ccccc32)cc1` gave PfHsp40 yeast -1, MazF activator -4, Sa ugtP lethal 77, Mtb hypoxia rep 5, Sa RN4220 lethal 6 and TcdB inh -1.
CCCn1c(SCC(=O)Nc2nc(-c3ccc(OC)cc3)cs2)nc2c1c(=O)n(C)c(=O)n2C was read as PfHsp40 yeast 0, MazF activator 193*, Sa ugtP lethal -1, Mtb hypoxia rep 7 and Sa RN4220 lethal 1.
O=C(Cc1n[nH]c(=O)[nH]c1=O)N/N=C/c1c(O)ccc2ccccc12 was read as PfHsp40 yeast 0, MazF activator 71* and TcdB inh -22.

Bioassay records as filed in PubChem.
